From PubChem BioAssay
MCF10A rerep: A quantitative high throughput screen for small molecules that induce DNA re-replication in MCF 10a normal breast cells | MCF 10A DNA re-replication, Hoechst nuclear intensity, 48 h | AID 624296, 2012 | Potency, µM (titrated, usually from 46.1 µM), for inactives: at the top dose activity, positive = re-replication, usual class: activators | 2.9% of 350,000 active; also: % of control where 0% means no effect; nearly all actives have a fitted effect of over 50% in size
HT1080 IDH1KD tx: qHTS for induction of synthetic lethality in tumor cells producing 2HG: qHTS for the HT-1080-IDH1KD cell line | HT-1080 IDH1 knockdown viability, ATP luminescence, 48 h | Potency, µM (top dose mostly 46.1 µM), inactives show at the top dose activity, negative = toxicity, hits mostly cytotoxic | 2% of 360,000 active | AID 686971, 2013;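 also: 0% = DMSO wells and -100% = cell-free medium wells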
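IDH1KD HT-1080 cells, 750/well, RPMI + 5% FBS; compound pinned after 2 h settling; 48 h, 37 °C; CellTiter-Glo luminescence; % activity normalised to DMSO and no-cell wells; curves fitted, classed by r2 and efficacy.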
KB-V1 MDR tox: qHTS assay for MDR1-selective chemotherapeutics: Primary screen using the drug-selected MDR subline cells KB-V1. 3.4% of 400,000 active. AID 1347076, 2019. Potency, µM (series often up to 46.1 µM), most hits filed as cytotoxic. KB-V1 MDR cells viability, CellTiter-Glo, 72 h; also: % is scaled to controls: 0 for no effect and ±100 for the full control effect; nearly all actives have a fitted effect of over 60% in size
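Drug-selected KB-V1 cells, grown in DMEM lacking phenol red with 10% FBS, receive compound titrations; after three days at 37 degrees C, surviving cell ATP is quantified by CellTiter-Glo luminescence and responses normalized and curve-fitted.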
KB-3-1 cytotox: qHTS assay for MDR1-selective chemotherapeutics: Primary screen using the parental adenocarcinoma cell KB-3-1 | KB-3-1 viability, CellTiter-Glo ATP luminescence, 72 h | Potency, µM (series often up to 46.1 µM), hits mostly cytotoxic | 1.4% of 400,000 active; also: % is scaled to controls: 0 for no effect and ±100 for the full control effect; nearly all actives have a fitted effect of over 60% in size
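Here the drug-naive KB-3-1 line serves as comparator for MDR sub-line selectivity; cells received compound titrations, 72 h at 37 °C, then CellTiter-Glo readout.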
HT1080NT lethal: qHTS for induction of synthetic lethality in tumor cells producing 2HG: qHTS for the HT-1080-NT fibrosarcoma cell line; 1.6% of 360,000 active; Potency, µM (series often up to 46.1 µM), for inactives: at the top dose activity, negative = less viability, most hits filed as cytotoxic; AID 686970, 2013; HT-1080-NT fibrosarcoma viability, CellTiter-Glo ATP luminescence, 48 h;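 also: NT is the 2HG producing partner of a matched IDH1 knockdown line; 0% = DMSO-treated cells and -100% = media-only wells without cells; nearly all actives have a fitted effect of over 55% in size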
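750 cells/well, RPMI + 5% FBS; 2 h settle, compound pin-transfer, 48 h at 37 degrees C. CellTiter-Glo 10 min RT, luminescence. Normalized to DMSO and media-only wells.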
SW480 rereplic: A quantitative high throughput screen for small molecules that induce DNA re-replication in SW480 colon adenocarcinoma cells | 1.8% of 340,000 active | AID 624297, 2012 | SW480 DNA re-replication, Hoechst DNA content imaging, 48 h | Potency, µM (series often up to 46.1 µM), for inactives: top-dose re-replication activation, hits mostly activators; also: % of control where 0% means no effect; nearly all actives have a fitted effect of over 55% in size
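SW480 cells exposed to compounds for 48 hr at 37 C, 5% CO2, then Hoechst-stained 40 min. Nuclear DNA content imaged by fluorescence scanning (405 nm excitation, 500-530 nm emission); re-replication scored as increased high-intensity nuclei.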
* = called active by the depositor; i = inactive; ? = inconclusive; . = not tested or not shown. Sampled rows, rich in hits. Any-hit rate of the full collection: about 7.9%. Calls follow the shape of the dose curve; as a rule, active = well fitted curve in the direction sought with a large enough effect; inconclusive = small, poorly fitted or top-dose-only effect, or another doubt; inactive = no such curve, though single readings can be large; an effect the other way counts as inactive or inconclusive. Potency is read from the fitted curve at half-maximal effect.

SMILES	MCF10A rerep	HT1080 IDH1KD tx	KB-V1 MDR tox	KB-3-1 cytotox	HT1080NT lethal	SW480 rereplic
CCCCCn1c(=O)c(C(=O)Nc2cccc(C)n2)c(O)c2ccccc21	1%	11%	?	i	26%	-4%
CCC/C=C/C=C/C(=O)OC1/C(=C/C(=O)OC)CC2CC(C(C)O)OC(=O)CC(O)CC3CC(OC(C)=O)C(C)(C)C(O)(CC4C/C(=C/C(=O)OC)CC(/C=C\C(C)(C)C1(O)O2)O4)O3 (centres undefined)	16%	.	.	.	.	?
CCOC(=O)[C@]12Cc3cc(C)ccc3[C@H]1N(C)C(=O)c1ccccc12	.	-16%	i	i	0%	.
COc1ccc(S(=O)(=O)Nc2ccccc2OC)cc1N=Nc1c(O)[nH]c(=S)[nH]c1=O	21µM*	12µM*	i	i	15µM*	9%
CCOC(=O)C1(CCc2ccccc2)CCN(Cc2ccc3c(c2)OCCO3)CC1	7%	16µM*	?	?	23µM*	-102%
CC1(C)CC2CC(C)(CN2c2ncnc3ccccc23)C1 (centres undefined)	22%	?	i	i	?	?
CCOC(=O)Cn1cc(/C=N/NC(=O)CC#N)c2ccccc21	0%	1%	i	i	?	-87%
C=CCNc1nnc(Sc2ncccc2[N+](=O)[O-])s1	?	-19%	i	i	-31%	?
Cc1ccc2scc(N3CCN(C)CC3)c(=O)c2c1	.	.	i	i	.	.
CCOC(=O)c1sc(/N=C/c2c(O)n(-c3cccc(C)c3)c(=O)[nH]c2=O)c(C#N)c1C	?	8%	21µM*	i	20%	2%
C=C1CC[C@H](O)C/C1=C/C=C1\CCC[C@]2(C)[C@@H]([C@H](C)CCCC(C)C)CC[C@@H]12	24µM*	.	.	.	.	15%
COc1ccc(C(c2nnnn2-c2c(C)cccc2C)N2CCC3(CC2)C(=O)NCN3c2ccccc2)cc1 (centres undefined)	.	?	?	?	23µM*	.
CC(C)N(CCC(=O)c1ccc2ccccc2c1)Cc1ccccc1	-42%	15µM*	i	?	4.1µM*	?
COC(=O)c1cn(S(=O)(=O)c2ccccc2)c2ccccc12	26µM*	-5%	i	i	-7%	?
C[N+]1(C)C2CC[C@H]1CC(OC(=O)[C@@H](CO)c1ccccc1)C2 (some centres undefined)	9%	.	.	.	.	?
COCCNC(=O)c1c(N)n(Cc2ccco2)c2nc3ccccc3nc12	-7%	?	i	i	-28%	-1%
CCOC(=O)c1cccc(NC(=O)c2c(O)[nH]c(=O)[nH]c2=O)c1	23%	-1%	i	i	-7%	-2%
Cc1cccc(N2CCc3c2nc2ccccc2c3N)c1	15µM*	-1%	?	?	0%	24%
O=C(OCc1c(-c2ccccc2)ncc2ccccc12)c1ccc(C(F)(F)F)cc1	-20%	7%	i	i	8%	3%
O=P(Nc1cccc(Cl)c1)(Oc1ccccc1)Oc1ccccc1	?	?	?	i	?	?
Cc1nn(Cc2ccccc2)c(Cl)c1C(=O)OCC(=O)Nc1cccc2ccccc12	?	-2%	16µM*	?	-7%	-1%
O=C1CN=C(c2ccccc2)c2cc([N+](=O)[O-])ccc2N1	-8%	-3%	i	i	6%	-38%
O=C1CCCCC1CN1CCCCC1 (centres undefined)	-4%	.	.	.	.	0%
O=C(NCCN1CCOCC1)c1ccc(Cl)nc1Cl	13%	-2%	i	i	-7%	-7%
c1ccc(-c2[nH]c(-c3ccccc3)[n+](CC3CO3)c2-c2ccccc2)cc1 (centres undefined)	13µM*	-23%	?	?	-25%	.
